In PubChem BioAssay (EPA / NIEHS):
Active and inactive are the calls of the source. The calls were made as follows: active = hit-call score of the fitted dose curve at least 0.9, where 1 is the maximum; inactive = score below 0.9.

Legend:
Settings in all cases: primary human HUVEC with PBMC; actives raise or lower the signal
[1] = read-out: Tissue Factor, F3 (gene 2152); test: BSK_LPS_TissueFactor: BioMAP Diversity Plus: LPS Assay for Tissue Factor Biomarker Activity (AID 2283084)
In short: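 Read-out: CD142 ELISA, 24 h. System: LPS-driven human endothelial/PBMC co-culture. Analysis: up- or down-signal fitted against DMSO.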

[2] = read-out: Tumor necrosis factor (Homo sapiens) (UniProt P01375); test: BSK_LPS_TNFa: BioMAP Diversity Plus: LPS Assay for Tumour Necrosis Factor alpha (TNFa) Biomarker Activity (AID 2283085);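 as to AC50: TNFa protein level quantified by ELISA in the co-culture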
In short: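 ELISA-based TNFa endpoint in a human endothelial–PBMC co-culture sampled 24 h post-exposure. Curves were fitted in both directions using DMSO as baseline of activity.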

[3] = read-out: Vascular cell adhesion molecule 1 (VCAM1), VCAM1 (gene 7412); test: BSK_LPS_VCAM1: BioMAP Diversity Plus: LPS Assay for Vascular cell adhesion molecule 1 (VCAM1) Biomarker Activity (AID 2283086)
In short: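 Measured by ELISA: VCAM-1 in LPS-activated HUVEC/PBMC co-cultures 24 h after treatment. Values reflect bidirectional fitting with DMSO as baseline.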

CD38, CD38 (gene 952) = test: BSK_SAg_CD38: BioMAP Diversity Plus: SAg Assay for CD38 Biomarker Activity (AID 2283087)
In short: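 Measures CD38 on a human endothelial/PBMC co-culture driven by SEB and TSST-1, 24 h after compound exposure, using ELISA with fluorescence detection; DMSO defines baseline for bidirectional curve fitting.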

CD40, CD40 (gene 958) = test: BSK_SAg_CD40: BioMAP Diversity Plus: SAg Assay for CD40 Biomarker Activity (AID 2283088)
In short: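 Endpoint derived by fitting increases or decreases versus DMSO controls. CD40 is detected by fluorescence ELISA in a human vascular co-culture of endothelium and PBMC at 24 h.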

[4] = read-out: Monocyte Chemoattractant Protein-1 (MCP1), CCL2 (gene 6347); test: BSK_SAg_MCP1: BioMAP Diversity Plus: SAg Assay for Monocyte Chemoattractant Protein-1 (MCP1) Biomarker Activity (AID 2283090)
In short: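 Values derive from bidirectional fitting of ELISA-measured MCP1 against DMSO controls. Readings were taken 24 h after dosing human vascular endothelial cells co-cultured with peripheral blood mononuclear cells under superantigen stimulation.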

[5] = read-out: E-selectin (Homo sapiens) (UniProt P16581); test: BSK_SAg_Eselectin: BioMAP Diversity Plus: SAg Assay for Eselectin Biomarker Activity (AID 2283091)
In short: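 Endpoint values derive from bidirectional fitting relative to DMSO, using ELISA-measured E-selectin in a human vascular co-culture (umbilical vein endothelium plus PBMC) sampled 24 h after dosing.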

[6] = read-out: Monokine induced gamma interferon (MIG), CXCL9 (gene 4283); test: BSK_SAg_MIG: BioMAP Diversity Plus: SAg Assay for Monokine induced gamma interferon (MIG) Biomarker Activity (AID 2283092)
In short: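 Measures CXCL9 protein by ELISA in a human vascular primary-cell co-culture (umbilical vein endothelium with PBMC) 24 h after chemical addition. Activity is scored up or down from the DMSO control.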

CD69, CD69 (gene 969) = test: BSK_SAg_CD69: BioMAP Diversity Plus: SAg Assay for CD69 Biomarker Activity (AID 2283089);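 as to AC50: cell surface CD69 protein quantified by ELISA with fluorescence detection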
In short: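 Endothelial/PBMC co-culture; chemical added; 24 h incubation; CD69 ELISA with fluorescence detection; bidirectional fit vs DMSO.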

Measured: AC50

Chain of E-selectin (Homo sapiens) (P16581 whole entry, looked up): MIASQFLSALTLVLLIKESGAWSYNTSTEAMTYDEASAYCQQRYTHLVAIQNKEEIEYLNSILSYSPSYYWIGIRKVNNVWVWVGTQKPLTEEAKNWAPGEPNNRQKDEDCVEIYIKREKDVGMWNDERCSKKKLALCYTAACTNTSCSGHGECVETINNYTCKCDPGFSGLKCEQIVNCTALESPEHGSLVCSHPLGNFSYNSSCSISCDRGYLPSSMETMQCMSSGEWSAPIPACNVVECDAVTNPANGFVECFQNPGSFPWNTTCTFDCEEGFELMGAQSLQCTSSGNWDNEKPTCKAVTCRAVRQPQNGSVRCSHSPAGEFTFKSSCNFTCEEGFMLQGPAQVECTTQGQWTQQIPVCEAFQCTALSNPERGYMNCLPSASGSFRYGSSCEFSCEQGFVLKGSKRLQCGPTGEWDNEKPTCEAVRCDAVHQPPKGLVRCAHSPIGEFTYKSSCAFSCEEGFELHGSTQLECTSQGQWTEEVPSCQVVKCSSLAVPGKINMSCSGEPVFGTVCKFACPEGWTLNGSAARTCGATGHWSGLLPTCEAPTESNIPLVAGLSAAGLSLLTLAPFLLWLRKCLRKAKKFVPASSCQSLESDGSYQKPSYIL
Chain of Tumor necrosis factor (Homo sapiens) (P01375 whole entry, looked up): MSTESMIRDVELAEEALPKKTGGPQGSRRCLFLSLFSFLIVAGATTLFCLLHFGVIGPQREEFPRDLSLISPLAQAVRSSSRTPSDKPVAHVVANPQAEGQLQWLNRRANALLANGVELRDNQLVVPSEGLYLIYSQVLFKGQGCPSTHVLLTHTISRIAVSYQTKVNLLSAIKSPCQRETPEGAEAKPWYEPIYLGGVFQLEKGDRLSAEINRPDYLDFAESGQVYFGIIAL

CCCCCCc1ccc(O)cc1O
inactive: [1]
active: [2] 32.6 µM | [3] 32 µM | CD38, CD38 (gene 952) 33 µM | CD40, CD40 (gene 958) 30.6 µM | [4] 27.6 µM | [5] 33.6 µM

CC[C@H]1OC(=O)[C@H](C)[C@@H](O[C@H]2C[C@@](C)(OC)[C@@H](O)[C@H](C)O2)[C@H](C)[C@@H](O[C@@H]2O[C@H](C)C[C@H](N(C)C)[C@H]2O)[C@](C)(O)C[C@@H](C)C(=O)[C@H](C)[C@@H](O)[C@]1(C)O
inactive: [1] | [2] | [3] | CD38, CD38 (gene 952) | CD40, CD40 (gene 958) | [4] | [5]

C1N2CN3CN1CN(C2)C3
inactive: [1] | [2] | [3] | CD38, CD38 (gene 952) | CD40, CD40 (gene 958) | [4] | [5] | [6]

O=C(CCCCCCCCc1cccnc1)N1CCC(C=C(c2ccccc2)c2ccccc2)CC1
active: [1] 14.6 µM | [3] 15 µM | CD38, CD38 (gene 952) 8.97 µM | CD40, CD40 (gene 958) 8.35 µM | [4] 7.42 µM | [5] 7.71 µM

CC(C)=CCCC(C)CCO (stereo not given)
inactive: [1] | [2] | [3] | CD38, CD38 (gene 952) | CD40, CD40 (gene 958) | CD69, CD69 (gene 969) | [4] | [5] | [6]

CCCCCCCCCCCCCCCO
inactive: [1] | [6]
active: [2] 3.97 µM | [3] 32.4 µM | CD38, CD38 (gene 952) 32.6 µM | CD40, CD40 (gene 958) 37.3 µM | CD69, CD69 (gene 969) 31.7 µM | [4] 33.3 µM

CC(C)CCCCCCOC(=O)c1ccc(C(=O)OCCCCCCC(C)C)c(C(=O)OCCCCCCC(C)C)c1
inactive: [1] | [2] | [3] | CD38, CD38 (gene 952) | CD40, CD40 (gene 958) | [4] | [6]

CC1=CC(=O)CC(C)(C)C1
inactive: [1] | [2] | [3] | CD38, CD38 (gene 952) | CD40, CD40 (gene 958) | CD69, CD69 (gene 969) | [4] | [6]

O=c1n(CC2CO2)c(=O)n(CC2CO2)c(=O)n1CC1CO1 (stereo not given)
active: [3] 21.8 µM | CD38, CD38 (gene 952) 18.5 µM | CD40, CD40 (gene 958) 20 µM | [4] 20 µM | [5] 10.7 µM
inactive: [1] | [2] | [6]

Cc1ccc(O)cc1
inactive: [1] | [2] | [3] | CD38, CD38 (gene 952) | CD40, CD40 (gene 958) | CD69, CD69 (gene 969) | [4] | [5] | [6]

Cc1ccc(S(=O)(=O)O)cc1C
inactive: [1] | [2] | [3] | CD38, CD38 (gene 952) | CD40, CD40 (gene 958) | CD69, CD69 (gene 969) | [4] | [5] | [6]

CCOCCO
inactive: [1] | [2] | [3] | CD38, CD38 (gene 952) | CD40, CD40 (gene 958) | [4] | [5]

CCOC(=O)c1ccc(C2CCC(NC[C@H](O)COc3ccc(O)c(NS(C)(=O)=O)c3)CC2)cc1 (stereo not given in full)
inactive: [1] | [2] | CD40, CD40 (gene 958) | [5]
active: [3] 28.1 µM | CD38, CD38 (gene 952) 32.4 µM | [4] 11.6 µM

O=C1CCC(N2C(=O)c3ccccc3C2=O)C(=O)N1 (stereo not given)
inactive: [1] | [2] | [3] | CD38, CD38 (gene 952) | CD40, CD40 (gene 958) | [4] | [6]

CNS(=O)(=O)c1cc(C(=O)N2CCC(CCN3C4CCC3CC(n3c(C)nc5ccccc53)C4)(c3cccc(F)c3)CC2)c(Cl)cc1F (stereo not given)
active: [3] 5.99 µM | CD38, CD38 (gene 952) 28.9 µM | CD40, CD40 (gene 958) 23.2 µM | CD69, CD69 (gene 969) 20 µM | [4] 27.5 µM
inactive: [1] | [2] | [6]

O=C(OC[C@H]1O[C@@H](OC(=O)c2cc(O)c(O)c(OC(=O)c3cc(O)c(O)c(O)c3)c2)[C@H](OC(=O)c2cc(O)c(O)c(OC(=O)c3cc(O)c(O)c(O)c3)c2)[C@@H](OC(=O)c2cc(O)c(O)c(OC(=O)c3cc(O)c(O)c(O)c3)c2)[C@@H]1OC(=O)c1cc(O)c(O)c(OC(=O)c2cc(O)c(O)c(O)c2)c1)c1cc(O)c(O)c(OC(=O)c2cc(O)c(O)c(O)c2)c1
inactive: [2]
active: [3] 6.1 µM | CD38, CD38 (gene 952) 9.88 µM | CD40, CD40 (gene 958) 8.21 µM | [4] 6.1 µM | [5] 6.1 µM

C1=CCCC=CCCC=CCC1
inactive: [1] | [2] | [3] | CD38, CD38 (gene 952) | CD40, CD40 (gene 958) | [4]

NC(=O)NO
inactive: [1] | [2] | [3] | CD38, CD38 (gene 952) | CD40, CD40 (gene 958) | CD69, CD69 (gene 969) | [4] | [5] | [6]

O=C(O)c1cccc(Oc2ccccc2)c1
inactive: [1] | [2] | [3] | CD38, CD38 (gene 952) | CD40, CD40 (gene 958) | [4] | [5]

CCOC(=O)CC(CC(=O)OCC)(OC(C)=O)C(=O)OCC
inactive: [1] | [2] | [3] | CD38, CD38 (gene 952) | CD40, CD40 (gene 958) | [4] | [6]

COCCOCCOCCOC
inactive: [1] | [2] | [3] | CD38, CD38 (gene 952) | CD40, CD40 (gene 958) | [4] | [5] | [6]

CCCC(=O)OCC
inactive: [1] | [2] | [3] | CD38, CD38 (gene 952) | CD40, CD40 (gene 958) | [4] | [6]

Cc1ccc(N)cc1O
inactive: [1] | [2] | [3] | CD38, CD38 (gene 952) | CD40, CD40 (gene 958) | [4] | [6]

COc1cccc(-c2ccc(/C=C\CN3CCCCCC3)cc2Cl)c1
active: [3] 26 µM | CD38, CD38 (gene 952) 29.1 µM | CD40, CD40 (gene 958) 27.3 µM | [5] 29.8 µM | [6] 25.8 µM
inactive: [1] | [2] | [4]
